Compounds with a hit are over-represented: about 2.7% of the library has one in this group of screens.
KDM5B inh = inhibitors of human KDM5B histone demethylase; AID 1347165; 220,000 compounds, 2.6% hits; Potency, µM (doses to about 57.7 µM), usual class: inhibitors; KDM5B demethylase, FDH-coupled NADH fluorescence (FDH is formaldehyde dehydrogenase); further: potency means the concentration at half of the fitted maximal effect; 0% is about no effect; nearly all actives have a fitted effect of over 70% in size
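Compound dilutions met 200 nM (final) KDM5BΔAP for 10 min at room temperature before substrate addition. The substrate mix held 12.5 µM H3K4me3 with cofactors 25 µM α-ketoglutarate and 50 µM Fe²⁺. NADH signal gain over 30 min defined activity.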
IP6K1 inhibitor = IP6K1 kinase inhibition; IP6K1 kinase, ADP-Glo luminescence, 2 h; stronger effect = lower value; activity change, % (series mostly up to about 58 µM); 140,000 compounds, 0.81% hits; Q92551; in the data active means activity change below about -25%; further: on the % scale 0 is the no-effect control and ±100 the full control effect
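ADP-Glo luminescence measures ADP made by human IP6K1 during a 2 h RT reaction with ATP/IP6 (mix at 1.3 mM/130 uM); top library doses 57.5 and 19.1 uM final.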
Numbers without * were called inactive; i = inactive; u = inconclusive; x = no result given; ! = not active in a repeat.

SMILES	KDM5B inh	IP6K1 inhibitor
Cc1ccc(C)c(-n2nnc(C(=O)NC3CCCCC3)c2N)c1	i	x
COCCN1Cc2ccc(NCC(C)C)nc2C(C)(C(=O)Nc2ccccc2)C1 (configuration not stated)	u	8
FC(F)(F)c1cccc(CSc2nnc(SCc3ccc(Cl)cc3)s2)c1	i	x
COc1ccc(-c2cccc(C(=O)N3CCN(C(=O)c4ccc(Cl)cc4)CC3)c2)nn1	x	5
O=C(NCc1ccccc1)C1CCN(Cc2ccccc2-c2ccccc2F)CC1	x	21
COc1ccc(N2C(=O)C3(CCCCC3)C2C(=O)NCCCN2CCCC2)cc1 (configuration not stated)	i	-10
Cc1cn2nc(C(=O)N3CCN(c4ccccn4)CC3)cc2c(N2CCCC2)n1	25µM*	3
CC1=C(C(=O)Nc2ccc(Cl)cc2C(=O)NCCc2cccs2)SCCO1	i	x
CCOC(=O)C(NC(=O)C1CC1c1cccc(C)c1)C(=O)OCC (configuration not stated)	i	x
COC(=O)C1=C(C)NC(COC(N)=O)=C(C(=O)OC(C)C)C1c1cccc(Cl)c1Cl (configuration not stated)	x	-15
COC(=O)c1cn(CC(=O)Nc2ccc(C)c(C)c2)c2ccccc12	i	x
Cc1ccc(Cn2cc(-c3ccncc3)cc2C(=O)N(C)Cc2ccccc2)cc1	22µM*	-6
COCc1nc2nc(-c3ccccc3)c(-c3ccc(OC)nc3)cc2n1C	35µM*	19
O=C(CCc1cc(Cl)no1)N1CCc2nc3cc(-c4ccccc4)[nH]n3c(=O)c2C1	7.9µM*	0
CN(Cc1ccc(F)cc1)c1ccc2ncc(Nc3ccnc(N4CCOCC4)c3)n2n1	28µM*	-21
COc1cccc(CN2CCCC(Cc3ncc(C)n3Cc3ccc(F)cc3)C2)c1 (configuration not stated)	x	4
CCn1c(=O)c2ccnn2c2ccc(C(=O)O)cc21	22µM*	-12
CNC(=O)c1cc(-c2cnc(OC)nc2)cc2c1OCCN2Cc1cccnc1	i	-23
O=C(Nc1cccc(F)c1)Nc1ccnn1C1CCN(C(=O)CCN2CCCO2)CC1	i	x
Cc1ccc(S(=O)(=O)NC2CC2)cc1C(=O)Nc1ccccc1C(C)C	i	x
O=C(Oc1cccc2ccccc12)c1ccc(-c2ccccc2)cc1	i	x
Cc1noc([C@@H]2CN(Cc3ccncc3)C[C@H]2CO)n1	28µM*	-12
CCn1c(=O)n(CCC(=O)NC2(c3noc(C)n3)CCCCC2)c2ccccc21	i	x
O=C(NCC1Cn2cccc2CN1Cc1ccccc1)c1cncc(Br)c1 (configuration not stated)	28µM*	-10
COCCn1c(C)cc(C(=O)CSc2nnc(Nc3ccccc3C)s2)c1C	i	x
SMILES	KDM5B inh	IP6K1 inhibitor
CC(C)C1Cc2c(sc3nc(SCC(=O)O)n(-c4ccccc4)c(=O)c23)CO1 (configuration not stated)	i	x
CC(C)NC(=O)c1cc(-c2ccc(S(C)(=O)=O)cc2)nc2c1cnn2C	79µM*	4
Cc1ccc(CC(=O)N2CCC(Cc3nc(C(C)C)no3)CC2)cc1	i	0
COCCN1Cc2ccc(NCc3ccccc3)nc2C(C)(C(=O)NC2CCOCC2)C1 (configuration not stated)	11µM*	10
CN(c1ccccc1)c1ccc2nnc(-c3cc(C(=O)NCC4CCCO4)ccn3)n2n1 (configuration not stated)	i	-21
Cc1ccccc1-c1nc(N2CCOCC2)cc2c1CN(Cc1cnn(C)c1)C2=O	40µM*	3
Cc1ccc(C2CCCN2S(=O)(=O)c2ccc(C(C)(C)C)cc2)cc1 (configuration not stated)	i	x
COc1ncccc1-c1cccc(COc2ccc3c(cnn3CC[S+](C)(=O)[O-])c2)c1	32µM*	-6
CC(NC(=O)c1cc(-c2ccccc2C(F)(F)F)nc2c1cnn2C)C(C)(C)C (configuration not stated)	x	14
COc1ccc(C(=O)N2CCCN(c3cc(-c4ccc(C)c(C)c4)[nH]n3)CC2)cc1OC	i	-6
CCOC(=O)C1c2c(OC)ccc3c2C(=CC(C)(C)CO3)CN1C1COC1 (configuration not stated)	x	4
Cc1cnc2c(C(=O)NCc3cccnc3Oc3ccccc3)cnn2c1	u	4
COC(=O)c1ccc(CCNC(=O)c2cccc(C#N)c2)cc1	i	x
COCCNc1ncccc1-c1noc([C@@H]2CCCN2C2CCOCC2)n1	40µM*	14
CC1(C(=O)NCc2ccncc2)CCCc2cnc(Nc3ccccc3)nc21 (configuration not stated)	i	3
O=C(Nc1ccc(Cl)cc1)c1cc2n(n1)CC(c1ccc(Cl)cc1)OC2 (configuration not stated)	32µM*	-8
COc1ccc(NC(=O)c2c(C)oc3ccn(Cc4cccc(F)c4)c(=O)c23)cc1F	i	5
CCc1ccc(CCC(=O)NCC2CCCO2)cc1 (configuration not stated)	i	x
CC(=O)Nc1ccc(C(=O)NC2CCN(c3cc(-c4cccs4)[nH]n3)C2)cc1 (configuration not stated)	18µM*	5
COCc1ccc2c(c1)c(OC(C)(C)C(=O)NC1CCC(O)CC1)nn2Cc1ccccc1 (configuration not stated)	25µM*	9
CC(C)N1CC[C@@H]2[C@H]1C(=O)NC[C@H](CCC(=O)N1CCN(c3ccccn3)CC1)N2C	32µM*	-11
CC(Sc1nc2ccccc2[nH]1)C(=O)NC(N)=O (configuration not stated)	i	x
C[S+](=O)([O-])NC1CCN(c2nc3ncccc3o2)CC1	35µM*!	-12
O=C(Cc1cccc(F)c1)NCCn1ccn2nc(-c3ccc(F)cc3)cc2c1=O	i	-2
NC(=O)c1nn(CC(=O)Nc2ccccc2OC(F)(F)F)c(=O)c2ccccc12	i	x
SMILES	KDM5B inh	IP6K1 inhibitor
Cc1cccc2nnc(N3CCN(C(=O)CCc4ccccc4)CC3)n12	25µM*	8
Cn1cc(-c2cc3c(ccn3C)c(C(=O)NCCc3cnc[nH]3)n2)cn1	i	19
CC(C)N1C(=O)C2(CCCCC2)C1C(=O)NCCCN1CCCc2ccccc21 (configuration not stated)	u	-18
O=c1c2nc(-c3ccc(O)c(F)c3)ccc2ncn1Cc1ccccn1	u	9
Cc1coc2c1c(C)cc1oc(=O)c(CC(=O)NCCc3ccc(Cl)cc3)c(C)c12	i	-7
CN(C)C/C=C/C(=O)Nc1cccc(C(=O)Nc2cccc(Nc3ncc(Cl)c(-c4c[nH]c5ccccc45)n3)c2)c1	x	1
O=C(NC1CCCN(c2ccc3nnc(-c4ccccc4)n3n2)C1)c1ccc(Cl)nc1 (configuration not stated)	x	-9
COc1cccc(C2CC(=O)Nc3ccsc32)c1OCc1ccc(Cl)cc1 (configuration not stated)	i	x
Cc1ncc(C(=O)N[C@H]2CC[C@H]2NC2CCCC2)c(-c2ccccc2)n1	i	4
Cc1cn2nc(C(=O)Nc3ccc(Cl)cc3)cc2c(N(C)Cc2ccccc2)n1	28µM*	8
COC[C@@H]1CN(c2ncccn2)C[C@H]1C(=O)NCCn1cccn1	20µM*	9
CNc1nc(N2C[C@H]3CN(CCO)C[C@@]3(C(=O)O)C2)nc2c1CCC2	u	2
COc1ccc(-c2nc(C)nc3c2CCC3)c2ccc(C)nc12	28µM*	13
COc1cc(C)c2c(c1C)C[C@H]([C@H](C)C(=O)O)CC2	i	7
O=C(NCCc1csc(-c2cccnc2)n1)C1CC2(CCNCC2)CN1 (configuration not stated)	u	11
CCn1nc(C(=O)Nc2ccc3c(c2)OCO3)c2ccccc2c1=O	i	x
CC(=O)Nc1ccc(NC(=O)c2cc3n(n2)CC(c2ccc(Cl)cc2)OC3)cc1 (configuration not stated)	u	0

Assay outcomes from PubChem.
